In the library only some 7.9% were active in any assay of this set; here they are far more common.
HCV inhibitor – HCV inhibition. Huh7.5.1 HCVcc-Cre infection, luciferase reporter, 44 h. Potency, µM (top dose mostly 41.8 µM), without a hit: at the top dose activity change, negative = inhibition, usual class: inhibitors. 340,000 compounds, 3.4% hits; active = well fitted inhibition curve with a large enough effect; inconclusive = small, poorly fitted or top-dose-only effect, or another doubt; inactive = no such curve, though single readings can be large or run the other way; note: potency is the fitted concentration of half-maximal effect
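Seed cells (1,000/well) for 4 h; treat with compound and infect with HCVcc-Cre, moi about 0.5. Incubate 44 h, then detect luciferase activity.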
HCMV antiviral – inhibitors of human cytomegalovirus | HFF cells, HCMV-luciferase reporter, 72 h; active compounds read low | activity change, negative = inhibition, % at 57.5 µM | 410,000 compounds, 4.5% hits | AID 1259415; in the data active = activity change below about -60%; inconclusive = no clear call, values can overlap the other calls; inactive = above about -39%
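Cell-based, HFFs, 1000 cells/well, 16 h 37C; cpds in DMSO + HCMV-luc, MOI 1 PFU/cell; 72 h 37C; OneGlo luminescence after 5 min RT; norm. to buffer vs Salinomycin 10uM.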
FMDV antiviral – antivirals against foot and mouth disease virus. FMDV antiviral cell-based qHTS. 410,000 compounds, 1.2% hits. Potency, µM (titrated, usually from 57.9 µM), for inactives: at the top dose activity change, negative = inhibition, actives largely listed as inhibitors; calls by dose curve; tested in HEK293T cells; note: read-out not given here; potency is the fitted concentration of half-maximal effect; nearly all actives have a fitted effect of over 45% in size
Lassa entry inh – Lassa virus entry inhibition | 300,000 compounds, 1.2% hits | Potency, µM (titrated, usually from 37.9 µM), inactives show at the top dose activity change, negative = inhibition, hits mostly inhibitors | AID 540256 | Lassa virus pseudotype entry inhibition, cell reporter; calls by dose curve; tested in HEK293 cells; note: potency is the fitted concentration of half-maximal effect; nearly all actives have a fitted effect of over 50% in size
MARV entry inh – inhibitors of Marburg virus binding or cell entry; Potency, µM (series often up to 37.8 µM), for inactives: at the highest dose activity change, negative = inhibition, most hits filed as inhibitors; AID 540276; Marburg virus pseudotyped entry inhibition, cell reporter; 300,000 compounds, 1.8% hits; calls by dose curve; tested in HEK293 cells; note: potency is the fitted concentration of half-maximal effect
Active calls of the source: *; ? = inconclusive; / = not tested or not shown; ! = repeats disagree; [ ] = dose if it differs, or a comment. % is set by controls: 0 for no effect and ±100 for the full control effect.

SMILES | HCV inhibitor | HCMV antiviral | FMDV antiviral | Lassa entry inh | MARV entry inh
COc1ccc(OC)c(CNC(=O)c2nn(-c3ccc(OC)c(Cl)c3)c(=O)c3c2c2ccccc2n3C)c1 | / | 13.9 | -17.8% | -6.3%[46.1 µM] | 0.3%[46.1 µM]
Cc1csc(SCC(=O)Nc2cccc3nsnc23)n1 | -55.9% | -74.7* | -8.9% | ? | 7.8%
COC(=O)c1ccc(C(=O)OC)c(NC(=O)CN(c2ccccc2)S(=O)(=O)N(C)C)c1 | -6.9% | -21.5 | 1.6% | 10µM*! | ?
CCOc1ccc(Br)cc1CNCCSc1nnnn1-c1ccccc1 | / | -5.1 | 0.0% | -5.5%[46.1 µM] | 7.2%[46.1 µM]
N#Cc1c(-n2ncnc2-c2ccccc2C(F)(F)F)sc2c1CCCCC2 | / | -69.0* | 0.355µM* | ? | /
Cc1ccc(C)c(NC(=O)C[n+]2ccccc2)c1 | 18.4% | 10.5 | -14.4% | ? | -0.5%
O=C(N/N=C/c1cn(Cc2ccccc2)c2ccccc12)c1cccnc1 | ? | -27.1 | -22.6% | ? | 4.47µM*
O=C1NC(=Nc2cccc(Cl)c2)SC1Cc1cccc(Cl)c1Cl (stereo not given) | -25.0% | -77.7* | / | ? | -23.2%
Cc1cccc(C)c1-n1nnnc1C(c1cccc2ccccc12)N1CCN(C/C=C/c2ccccc2)CC1 (stereo not given) | / | -6.6 | -20.4% | / | /
CCOc1ccc(C(=O)NC(=S)Nc2cccc(S(=O)(=O)NC3=NCCC3)c2)cc1 | 14.1µM* | -16.8 | 1.6% | ? | ?
COc1ccc(CCNc2nc(-c3sc(C)nc3C)cs2)cc1OC | 12.6µM* | -29.2 | 25.1µM* | ? | ?
O=C(Nc1ccccc1)N1CCCC(c2nc(-c3ccc(F)cc3)no2)C1 (stereo not given) | ? | -9.1 | -2.4% | 7.1% | -4.1%[46.1 µM]
C/C(CC(=O)Nc1cc(C)ccn1)=N\NC(=O)c1cccc(C)c1O | ? | -98.0* | 50.6% | ? | ?
COc1ccccc1C(=O)N1CCC(c2noc(-c3ccc(S(=O)(=O)N4CCCC4)cc3)n2)CC1 | / | -84.2* | ? | -14.1%[46.1 µM] | -13.0%[46.1 µM]
Cc1ccc(NC(=O)CC(C)S(=O)(=O)c2ccc3c(c2)NC(=O)CO3)cc1Cl (stereo not given) | / | 4.4 | -34.6% | 6.0%[46.1 µM] | /
C/C(=N/NC(=O)CNC(=O)C1COc2ccccc2O1)c1ccc2c(c1)OCCO2 (stereo not given) | -29.5% | -73.2* | 0.0% | -1.6% | 0.8%[46.1 µM]
COc1ccccc1NC(=O)CSc1nncn2c1cc1sccc12 | / | ? | -14.8% | 10.0%[46.1 µM] | /
Cn1c(NC(=O)c2ccc(F)cc2)nc2ccccc21 | -13.0% | 65.8 | 54.0% | / | /
CC1CCCCN1S(=O)(=O)c1cc2c3c(c1)CC(=O)N3CCC2 (stereo not given) | / | -15.8 | -9.1% | 6.3%[46.1 µM] | /
CC(=O)Nc1ccccc1OCc1cnc(Cl)s1 | 12.3% | 6.2 | 6.8% | 10.1%[46.1 µM] | 18.3%[46.1 µM]
CN1CCC(Oc2ccccc2Sc2ccccc2)CC1 | ? | -76.7* | ? | 8.2µM* | 10.3µM*
CCn1cc(/C=C(\NC(=O)c2cc(OC)c(OC)c(OC)c2)C(=O)NCCCn2ccnc2)c2ccccc21 | / | -104.5* | -12.1% | 9.0%[46.1 µM] | ?
Cc1cc(C(=O)NCC2CCC3(CCN(Cc4cc(F)ccc4F)CC3)O2)n(C)n1 (stereo not given) | / | / | 0.0% | / | /
COc1ccc(NCC(=O)N/N=C/C=C\c2ccccc2)cc1 | 0.2% | -23.5 | 14.9% | ? | 3.0%
COC(=O)N/N=C/c1ccccc1OCc1ccccc1 | -1.0% | ? | -10.4% | 5.2% | 5.7%
SMILES | HCV inhibitor | HCMV antiviral | FMDV antiviral | Lassa entry inh | MARV entry inh
COc1cccc(C=C2SC(=S)N(Cc3ccco3)C2=O)c1OC | / | -34.3 | / | / | /
Fc1ccccc1N1CCN(C2CCN(Cc3c[nH]c4ccccc34)CC2)CC1 | ? | -18.1 | / | ? | 9.2µM*
O=C(N/N=C/c1ccccc1F)c1cccc2ccccc12 | -7.3% | -1.2 | 20.3% | / | /
O=C(COc1ccc(Cl)cc1[N+](=O)[O-])N1CCCCCC1 | 17.6% | 2.4 | 22.7% | 12.9%[46.1 µM] | -7.6%[46.1 µM]
CC(C)(C)NC(=O)N1c2ccccc2Sc2ccccc21 | -2.7% | -60.4* | -32.8% | / | /
Cc1ccccc1OCC(=O)N(Cc1ccc(N(C)C)cc1)CC1CCCO1 (stereo not given) | / | -62.7* | 3.7% | ? | -11.0%[46.1 µM]
CCNC(=O)COc1cccc2ccccc12 | -15.1% | -69.3* | 4.0% | 1.5% | -0.1%
CC(C)C(=O)NC(c1cccc([N+](=O)[O-])c1)c1ccc2cccnc2c1O (stereo not given) | 3.98µM* | -104.8* | -11.3% | 7.08µM* | ?
Cc1cc(C(=O)CN2C(=O)C(=O)N(Cc3ccccc3)C2=O)c(C)n1CC1COc2ccccc2O1 (stereo not given) | 11.2µM* | -38.3 | 0.0% | -28.1% | ?
CCN(CC)C(=O)C1CCCN(c2ncnc3c2c(-c2ccccc2)cn3-c2cccc(C)c2)C1 (stereo not given) | / | 40.8 | ? | ? | /
C/C(=N\NC(=O)NC1CCCCC1)c1ccc(Cl)s1 | 3.16µM* | 10.7 | 18.1% | ? | -4.2%
NNC(=O)C1CC1c1ccc(Cl)cc1 (stereo not given) | -14.4% | -22.3 | -16.9% | 2.59µM* | -0.5%
Cc1ccc(N(C)C(=O)Cn2cc(S(=O)(=O)N3CCCC3)c(S(=O)(=O)N3CCCC3)c2)cc1 | / | 5.5 | 14.3% | 11.4%[46.1 µM] | /
Cc1c(C(=O)NC2CCCC2)sc2ncnc(NCCN(C)C)c12 | / | / | -4.8% | / | /
CCOC(=O)c1scc(-c2ccccc2)c1S(=O)(=O)N1CCN(c2ccc(Cl)cc2)CC1 | / | 0.0 | -8.0% | -13.4%[46.1 µM] | /
O=C1N/C(=N\N=C\c2ccccn2)SC1Cc1cccc(SC(F)F)c1 (stereo not given) | ? | -98.7* | -16.7% | ? | ?
Cc1cccc(OCC(O)Cn2c(=N)n(CCN3CCCCC3)c3ccccc32)c1 (stereo not given) | 7.08µM* | -62.1*! | ? | ? | 0.517µM*
COc1ccc(C(c2c(O)cc(C)n(Cc3ccco3)c2=O)N2CCCCC2)cc1OC (stereo not given) | / | 16.5 | -18.2% | 7.9%[46.1 µM] | /
CC1CN(c2ccc([N+](=O)[O-])c(NCCOc3ccccc3)c2)CC(C)N1 (stereo not given) | ? | 49.0 | -14.3% | 7.9%[46.1 µM] | ?
COc1cccc(C2=NCCc3cc4c(cc32)OCO4)c1OC | 34.5% | -3.7 | -13.8% | 8.1% | ?
O=C(NC(Cc1cccc(F)c1)C(=O)O)C1CCCCC1 (stereo not given) | 2.82µM* | -4.4 | -14.4% | / | /
O=C(Nc1ccc(Cl)cc1C(=O)N1CCOCC1)c1cccc([N+](=O)[O-])c1 | -12.7% | -25.8 | / | 13.5% | 7.6%
O=C1CCCN1c1ccc(S(=O)(=O)Nc2ccc3c(c2)OCCO3)cc1 | ? | -81.0* | / | ? | ?
